According to PubChem BioAssay:
The source made the active and inactive calls.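 How the source made its calls: active means normalized viability below 100% at a tested concentration; inactive means the rest.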

Assay: drug combination growth inhibition, ovarian cancer – cell-based, oncology-focused library, rucaparib conditional, profiling panel (AID 1508598)
Conditions: patient-derived ovarian cancer cells, CellTiter-Glo viability, 144 h, stronger effect = lower value
[1] = at 0.000305 µM, OCI-C5x cells, with rucaparib 10 µM, 100% = cells with rucaparib alone
[2] = at 0.000305 µM, OCI-C5x cells, without rucaparib
[3] = at 0.000305 µM, OCI-P5x cells, with rucaparib 20 µM, 100% = cells with rucaparib alone
[4] = at 0.000305 µM, OCI-P5x cells, without rucaparib
[5] = at 0.00122 µM, OCI-C5x cells, with rucaparib 10 µM, 100% = cells with rucaparib alone
[6] = at 0.00122 µM, OCI-C5x cells, without rucaparib
[7] = at 0.00122 µM, OCI-P5x cells, with rucaparib 20 µM, 100% = cells with rucaparib alone
[8] = at 0.00122 µM, OCI-P5x cells, without rucaparib
[9] = at 0.00488 µM, OCI-C5x cells, with rucaparib 10 µM, 100% = cells with rucaparib alone
[10] = at 0.00488 µM, OCI-C5x cells, without rucaparib
[11] = at 0.00488 µM, OCI-P5x cells, with rucaparib 20 µM, 100% = cells with rucaparib alone
[12] = at 0.00488 µM, OCI-P5x cells, without rucaparib
[13] = at 0.0195 µM, OCI-C5x cells, with rucaparib 10 µM, 100% = cells with rucaparib alone
[14] = at 0.0195 µM, OCI-C5x cells, without rucaparib
[15] = at 0.0195 µM, OCI-P5x cells, with rucaparib 20 µM, 100% = cells with rucaparib alone
[16] = at 0.0195 µM, OCI-P5x cells, without rucaparib
[17] = at 0.0781 µM, OCI-C5x cells, with rucaparib 10 µM, 100% = cells with rucaparib alone
[18] = at 0.0781 µM, OCI-C5x cells, without rucaparib
[19] = at 0.0781 µM, OCI-P5x cells, with rucaparib 20 µM, 100% = cells with rucaparib alone
[20] = at 0.0781 µM, OCI-P5x cells, without rucaparib
[21] = at 0.313 µM, OCI-C5x cells, with rucaparib 10 µM, 100% = cells with rucaparib alone
[22] = at 0.313 µM, OCI-C5x cells, without rucaparib
[23] = at 0.313 µM, OCI-P5x cells, with rucaparib 20 µM, 100% = cells with rucaparib alone
[24] = at 0.313 µM, OCI-P5x cells, without rucaparib
[25] = at 1.25 µM, OCI-C5x cells, with rucaparib 10 µM, 100% = cells with rucaparib alone
[26] = at 1.25 µM, OCI-C5x cells, without rucaparib
[27] = at 1.25 µM, OCI-P5x cells, with rucaparib 20 µM, 100% = cells with rucaparib alone
[28] = at 1.25 µM, OCI-P5x cells, without rucaparib
[29] = at 5 µM, OCI-C5x cells, with rucaparib 10 µM, 100% = cells with rucaparib alone
[30] = at 5 µM, OCI-C5x cells, without rucaparib
[31] = at 5 µM, OCI-P5x cells, with rucaparib 20 µM, 100% = cells with rucaparib alone
[32] = at 5 µM, OCI-P5x cells, without rucaparib

Measured: viability

CC#C[C@@]1(O)CC[C@H]2[C@@H]3CCC4=CC(=O)CCC4=C3[C@H](c3ccc(N(C)C)cc3)C[C@@]21C
inactive: [1] 124% | [2] 104% | [5] 112% | [6] 114% | [9] 122% | [10] 108% | [13] 118% | [14] 110% | [17] 122% | [18] 111% | [21] 113% | [22] 118% | [25] 121% | [26] 118% | [29] 162% | [30] 140%
active: [3] 88.4% | [4] 89.8% | [7] 88.8% | [8] 94.8% | [11] 93.3% | [12] 95% | [15] 86.7% | [16] 87.4% | [19] 84.5% | [20] 86.4% | [23] 83.6% | [24] 89.9% | [27] 87.2% | [28] 91% | [31] 72.1% | [32] 89.7%

CC1=C(/C=C/C(C)=C\C=C\C(C)=C/C(=O)O)C(C)(C)CCC1
inactive: [1] 112% | [2] 108% | [5] 115% | [6] 105% | [9] 111% | [10] 109% | [12] 101% | [13] 103% | [14] 106% | [17] 105% | [18] 109% | [21] 108% | [22] 106% | [25] 103% | [26] 105% | [30] 104%
active: [3] 94.7% | [4] 87.1% | [7] 78.9% | [8] 65.9% | [11] 81.7% | [15] 99% | [16] 97.6% | [19] 96.7% | [20] 97.6% | [23] 93.9% | [24] 96.4% | [27] 92.6% | [28] 92.3% | [29] 96.2% | [31] 84.1% | [32] 82.8%

CCCCCOC(=O)Nc1nc(=O)n([C@@H]2O[C@H](C)[C@@H](O)C2O)cc1F (stereo partly drawn)
inactive: [1] 114% | [2] 111% | [3] 115% | [4] 116% | [5] 119% | [6] 120% | [7] 123% | [8] 115% | [9] 111% | [10] 126% | [11] 115% | [12] 123% | [13] 126% | [14] 113% | [15] 115% | [16] 123% | [17] 101% | [18] 111% | [19] 121% | [20] 118% | [21] 106% | [22] 109% | [23] 115% | [24] 123% | [25] 105% | [26] 117% | [27] 113% | [28] 116% | [29] 107% | [30] 114% | [31] 121% | [32] 122%

Nc1ncn([C@@H]2O[C@H](CO)[C@@H](O)[C@@H]2O)c(=O)n1
active: [31] 97.7% | [32] 99.1%
inactive: [1] 104% | [2] 128% | [3] 103% | [4] 125% | [5] 108% | [6] 132% | [7] 102% | [8] 123% | [9] 114% | [10] 122% | [11] 102% | [12] 116% | [13] 114% | [14] 129% | [15] 110% | [16] 119% | [17] 117% | [18] 119% | [19] 110% | [20] 122% | [21] 112% | [22] 124% | [23] 114% | [24] 122% | [25] 110% | [26] 123% | [27] 105% | [28] 111% | [29] 107% | [30] 109%

CC[C@]1(O)C[C@@H]2CN(CCc3c([nH]c4ccccc34)[C@@](C(=O)OC)(c3cc4c(cc3OC)N(C=O)[C@H]3[C@@](O)(C(=O)OC)[C@H](OC(C)=O)[C@]5(CC)C=CCN6CC[C@@]43[C@@H]65)C2)C1
inactive: [1] 113% | [2] 110% | [5] 106% | [6] 106%
active: [3] 91.7% | [4] 90.9% | [7] 73.6% | [8] 31.5% | [9] 66.7% | [10] 41.5% | [11] 51% | [12] 17.7% | [13] 44.5% | [14] 29% | [15] 57.9% | [16] 14.5% | [17] 36.6% | [18] 24% | [19] 49.3% | [20] 12.1% | [21] 34% | [22] 23.4% | [23] 49.8% | [24] 10.9% | [25] 33.5% | [26] 23.5% | [27] 44.2% | [28] 12.2% | [29] 34.1% | [30] 22.9% | [31] 43% | [32] 11.8%

CO[C@H]1C[C@@H]2CC[C@@H](C)[C@@](O)(O2)C(=O)C(=O)N2CCCC[C@H]2C(=O)O[C@H]([C@@H](C)C[C@@H]2CC[C@@H](OCCO)[C@H](OC)C2)CC(=O)[C@H](C)/C=C(\C)[C@H](O)[C@@H](OC)C(=O)[C@H](C)C[C@H](C)/C=C/C=C/C=C/1C
inactive: [1] 103% | [2] 135% | [5] 106% | [6] 120% | [9] 120% | [10] 115% | [13] 115% | [14] 112% | [17] 111% | [18] 119% | [21] 110% | [22] 111% | [25] 115% | [26] 103% | [29] 123% | [30] 120%
active: [3] 91.8% | [4] 83.4% | [7] 88% | [8] 74.1% | [11] 85% | [12] 72.9% | [15] 79.5% | [16] 72.3% | [19] 86.3% | [20] 73.1% | [23] 88% | [24] 67.8% | [27] 73.4% | [28] 60.4% | [31] 69.5% | [32] 59.4%

C[C@]12CCC(=O)C=C1CC[C@@H]1[C@H]2[C@H](O)C[C@@]2(C)[C@H]1CC[C@@]2(O)C(=O)CO
inactive: [1] 107% | [2] 119% | [3] 105% | [4] 115% | [5] 109% | [6] 116% | [8] 109% | [9] 114% | [10] 121% | [11] 102% | [12] 117% | [13] 110% | [14] 128% | [15] 109% | [16] 112% | [17] 112% | [18] 132% | [19] 103% | [20] 115% | [21] 103% | [22] 119% | [23] 104% | [24] 114% | [25] 111% | [26] 118% | [27] 103% | [28] 114% | [29] 125% | [30] 120% | [31] 103%
active: [7] 98.6% | [32] 99.3%

O=C(/C=C/c1ccc2ccccc2n1)c1ccncc1
active: [3] 96% | [4] 84.9% | [7] 99.6% | [8] 91.2% | [11] 70.3% | [12] 17.7% | [15] 56.8% | [16] 13.9% | [19] 51.3% | [20] 15.5% | [23] 54.4% | [24] 13.6% | [27] 34.2% | [29] 3.77% | [31] 16.9%
inactive: [1] 108% | [2] 116% | [5] 121% | [6] 120% | [9] 119% | [10] 119% | [13] 122% | [14] 130% | [17] 119% | [18] 116% | [21] 120% | [22] 112% | [25] 113% | [26] 124% | [28] 111% | [30] 128% | [32] 109%

COc1cccc2c1C(=O)c1c(O)c3c(c(O)c1C2=O)C[C@@](O)(C(=O)CO)C[C@H]3O[C@H]1C[C@H](N)[C@H](O)[C@H](C)O1
active: [19] 97.4% | [20] 82% | [23] 58.8% | [24] 32.7% | [25] 50% | [26] 16.5% | [27] 10.3% | [28] 13.8% | [29] 4.6% | [30] 1.33% | [31] 5.65% | [32] 8.22%
inactive: [1] 127% | [2] 120% | [3] 109% | [4] 109% | [5] 111% | [6] 111% | [7] 110% | [8] 106% | [9] 118% | [10] 117% | [11] 104% | [12] 108% | [13] 130% | [14] 110% | [15] 103% | [16] 106% | [17] 115% | [18] 103% | [21] 164% | [22] 125%
